Test results from PubChem BioAssay.

Tests used:
[1] = system: Human papillomavirus type 1a protein E7 (residues 44-93); test: small molecules binding HPV E7 44-93 – biochemical, small-molecule microarray, residues 44-93, 635 nm fluorescence, primary screen (AID 1108); details: fluorescence 635 nm, higher = more signal;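 further: E7 fragment applied at 1 µg/mL in TBST for 1 h at 4 C; score combines spot fluorescence with its signal to noise ratio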
[2] = hepatitis C replication reporter changes, two-sided – Huh7 cells, luciferase reporter, HCV replication inhibitor project, primary screen (AID 1109); details: Huh7 HCV replicon luciferase reporter, 48 h; higher = more signal;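 further: huh7 hepatoma cells harbouring a luciferase neomycin HCV replicon reporter; luciferase luminescence as measure of HCV replicon replication; test concentration not given here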
[3] = biological target: Left-right determination factor 2 (Homo sapiens) (UniProt O00292); test: small molecules binding LEFTY2 protein – biochemical, small-molecule microarray, 635 nm fluorescence scan, primary screen (AID 1110); details: higher = more signal
[4] = biological target: Calmodulin-1 (Homo sapiens) (UniProt P0DP23); test: small molecules binding calmodulin-1 with EGTA – biochemical, small-molecule microarray, Cy5-labelled CALM1, profiling panel (AID 1111); details: Cy5-CALM1 binding fluorescence, higher = more signal;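 further: labelled calmodulin applied in Tris saline Tween buffer holding calcium plus EGTA and DTT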
[5] = biological target: Calmodulin-1 (Homo sapiens) (UniProt P0DP23); test: small molecules binding Ca-loaded calmodulin-1 – biochemical, small-molecule microarray, Cy5-labelled CALM1, plus calcium, artefact control for SMM control-protein annotation, profiling panel (AID 1112); details: Cy5-CALM1 binding fluorescence, higher = more signal;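 further: score merges spot fluorescence with signal to noise from triplicate slides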
[6] = probe aWnt5a binding to arrayed compounds – biochemical, biotinylated probe, 635/667 nm fluorescence, primary screen (AID 1113); details: small-molecule microarray, higher = more signal;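 further: score merges 667 nm fluorescence intensity with signal-to-noise per printed feature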
[7] = probe aShh binding to arrayed compounds – biochemical, biotinylated probe, 635/667 nm fluorescence, primary screen (AID 1114); details: small-molecule microarray, higher = more signal;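 further: probe is biotin-labelled aShh protein from a stem cell growth factor screen; measures binding of labelled protein to compounds printed on the slide; score merges feature fluorescence at 667 nm with signal-to-noise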
[8] = probe aNog binding to arrayed compounds – biochemical, biotinylated probe, 635/667 nm fluorescence, primary screen (AID 1115); details: small-molecule microarray, higher = more signal;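 further: probe is biotinylated aNog protein used at 0.15 µg/mL for 1 h at 4 C; z-score combines 667 nm fluorescence of each spot with its signal to noise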
[9] = biological target: Torsin-1A-interacting protein 1 (Homo sapiens) (UniProt Q5JTV8); test: compound microarray binding of lysate hLAP1 – cell lysate, small-molecule microarray, COS7 lysate, 635/667 nm fluorescence, primary screen (AID 1116); details: 635 nm fluorescence, higher = more signal
[10] = biological target: Alpha-bungarotoxin (Bungarus multicinctus) (UniProt P60615); test: compounds binding labelled alpha-BTX control protein – biochemical, small-molecule microarray, Alexa647 label, 635/667 nm fluorescence, artefact control for SMM control protein annotation, profiling panel (AID 1117); details: alpha-BTX-A647 binding fluorescence, higher = more signal
Sequence of Alpha-bungarotoxin (Bungarus multicinctus) (P60615 whole entry, looked up): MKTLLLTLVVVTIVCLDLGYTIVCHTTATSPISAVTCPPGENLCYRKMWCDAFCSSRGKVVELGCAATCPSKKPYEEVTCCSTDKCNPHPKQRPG

Sequence of Torsin-1A-interacting protein 1 (Homo sapiens) (Q5JTV8 whole entry, looked up): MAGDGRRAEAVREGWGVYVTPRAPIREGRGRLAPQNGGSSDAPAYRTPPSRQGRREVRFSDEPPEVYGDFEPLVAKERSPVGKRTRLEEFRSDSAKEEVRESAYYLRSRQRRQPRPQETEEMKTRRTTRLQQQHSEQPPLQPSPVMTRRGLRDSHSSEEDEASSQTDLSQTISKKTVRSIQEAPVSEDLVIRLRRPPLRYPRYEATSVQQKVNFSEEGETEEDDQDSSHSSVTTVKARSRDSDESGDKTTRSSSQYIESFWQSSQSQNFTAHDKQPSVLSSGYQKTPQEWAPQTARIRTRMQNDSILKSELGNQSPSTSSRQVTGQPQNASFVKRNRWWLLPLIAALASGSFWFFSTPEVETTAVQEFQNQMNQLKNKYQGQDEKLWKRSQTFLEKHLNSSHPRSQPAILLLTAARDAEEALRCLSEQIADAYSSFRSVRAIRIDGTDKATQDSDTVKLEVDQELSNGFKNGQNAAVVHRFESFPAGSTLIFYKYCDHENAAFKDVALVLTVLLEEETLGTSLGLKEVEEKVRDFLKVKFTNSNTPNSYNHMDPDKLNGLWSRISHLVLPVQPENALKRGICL
Sequence of Left-right determination factor 2 (Homo sapiens) (O00292 whole entry, looked up): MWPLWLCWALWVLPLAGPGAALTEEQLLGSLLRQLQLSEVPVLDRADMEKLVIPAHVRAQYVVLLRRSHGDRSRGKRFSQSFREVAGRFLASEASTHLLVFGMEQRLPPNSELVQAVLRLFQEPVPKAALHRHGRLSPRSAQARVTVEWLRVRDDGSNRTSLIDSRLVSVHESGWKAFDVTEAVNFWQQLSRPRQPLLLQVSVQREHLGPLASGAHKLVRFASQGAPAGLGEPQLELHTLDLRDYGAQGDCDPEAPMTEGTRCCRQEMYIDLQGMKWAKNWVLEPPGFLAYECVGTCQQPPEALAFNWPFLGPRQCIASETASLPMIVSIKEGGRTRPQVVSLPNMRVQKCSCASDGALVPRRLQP

Row | SMILES | composite z-score [1] | z-score [2] | composite z-score [3] | composite z-score [4] | composite z-score [5] | composite z-score [6] | composite z-score [7] | composite z-score [8] | composite z-score [9] | composite z-score [10]
1 | CS(=O)(=O)CCOC(=O)C1=CC(c2ccc(CO)cc2)=CC(C2CC2)N(Cc2sc3ccccc3c2Cl)C=C1C(=O)OCCS(C)(=O)=O (stereo not given) | 0.491 | -1.7 | 0.815 | 0.0782 | 0.0677 | -0.0685 | 0.199 | 0.611 | 0.702 | 1.89
2 | C=CCNC(=O)[C@@H]1[C@H]2C(=O)O[C@H](c3ccccc3)[C@H](c3ccccc3)N2[C@H](c2ccc(O)cc2)[C@@]12C(=O)N(C(=O)OCCOC)c1ccc(C#CC3=CCCCC3)cc12 | 1.36 | -2.14 | 0.588 | 0.544 | -0.0251 | -0.0685 | -0.0769 | 0.185 | 0.319 | 0.662
3 | CCCCN1CC=CC23O[C@@H]4/C=C\CCCOC(=O)C4[C@H]2C(=O)N(CCO)[C@@H]3C1=O (stereo not given in full) | 0.493 | -0.219 | -1.51 | -0.343 | 0.278 | -0.221 | -0.206 | -0.158 | 0.0966 | -0.401
4 | CCOC(=O)C[C@H]1[C@H](OC(=O)c2cc3ccccc3oc2=O)[C@@H](NC(=O)CC(C)C)c2cc(OCCCO)ccc2N1C(=O)c1ccc2ccccc2n1 | 1.05 | -0.359 | 0.643 | -0.134 | -0.35 | -0.152 | -0.154 | -0.143 | 0.0785 | 0.643
5 | CCOC(=O)C[C@H]1[C@H](OC(=O)c2ccc(C(=O)c3ccccc3)cc2)[C@@H](NC(=O)C2CCCCC2)c2cc(OCCCO)ccc2N1C(=O)c1ccc2ccccc2n1 | 1.3 | 0.0574 | 0.752 | 0.711 | -0.102 | 0.0552 | -0.243 | -0.244 | 0.805 | 0.673
6 | [N-]=[N+]=NCc1ccccc1[C@@H]1OC(c2ccc(OCCCO)cc2)=N[C@]1(CCS(=O)(=O)c1ccccc1)C(=O)O | 1.31 | 1.1 | -0.151 | 0.678 | 0.0892 | 0.0487 | 0.0469 | 0.592 | 0.953 | 1.17
7 | COC(=O)[C@@]1(Cc2ccc(F)cc2)[C@H]2c3cc(C(=O)N(C)C)n(Cc4ccc(OC(F)(F)F)cc4)c3C[C@H]2CN1C(=O)c1ccccc1 | 0.841 | 0.167 | 0.242 | 0.11 | -0.191 | -0.0758 | 0.442 | 0.0924 | -0.147 | 0.414
8 | CC(C)=C1C(=O)C(c2ccccc2)=C2CN3C(=O)N(CCc4ccccc4)C(=O)[C@]3(Cc3ccc(C(F)(F)F)cc3)[C@H]21 | -0.396 | -0.508 | -0.906 | 1.66 | 0.953 | 0.0044 | 0.275 | -0.781 | 0.759 | 0.716
9 | COCCOC(=O)N1C(=O)[C@@]2(c3ccccc31)[C@H](c1ccc(O)cc1)N1[C@H](c3ccccc3)[C@H](c3ccccc3)OC(=O)[C@H]1[C@@H]2C(=O)N1CCN(c2ncccn2)CC1 | 1.29 | -1.51 | 0.332 | 0.667 | 0.618 | -0.0084 | 0.0469 | 0.927 | 0.675 | 0.692
10 | O=C1C2C=CC(C(O)c3cccc(O)c3)N(Nc3ccc([N+](=O)[O-])cc3)C2C(=O)N1c1ccccc1 (stereo not given) | 0.939 | -0.278 | 0.183 | 0.0968 | 0.219 | -0.0462 | 0.0022 | -0.163 | 0.26 | 1.13
11 | CCOC(=O)C[C@H]1[C@H](OC(=O)Cc2ccc3c(c2)OCO3)[C@@H](NC(=O)c2ccc3ccccc3n2)c2cc(OCCCO)ccc2N1C(=O)c1ccccc1 | 0.348 | -1.26 | -0.0499 | 0.179 | -0.564 | -0.0269 | -0.214 | 0.0589 | 0.49 | 0.611
12 | CC(C)N1C(=O)C[C@@](C(=O)NC2CC2)(c2ccc([N+](=O)[O-])cc2)[C@H]1c1ccc(CO)cc1 | 1.3 | -1.2 | -1.15 | -0.673 | -0.606 | -0.0934 | -0.0709 | -0.566 | -0.315 | 0.181
13 | COCC(=C=CC[C@H](O)c1ccccc1OCCO)C[C@H](O)c1ccccn1 | -0.0881 | -0.267 | 0.155 | -0.0135 | -0.411 | -0.18 | -0.214 | -0.173 | -0.191 | -0.0928
